Substitutions are numbered along the chain they refer to.

Holding throughout (assay): PBM; 200 nM protein, PBS
Common to all, as to settings: dsDNA, one strand shown

For experiment [1], the target named is T1, SIX6 (Homo sapiens, UniProt O95475 114-200, L167I).
T1 sequence: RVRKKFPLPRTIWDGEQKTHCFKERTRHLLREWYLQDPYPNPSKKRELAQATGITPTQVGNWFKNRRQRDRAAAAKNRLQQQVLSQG

Experiment [2] concerns the target T2, SIX6 (Homo sapiens, UniProt O95475 114-200, L143V).
T2 sequence: T1 sequence with L30V, I54L

Experiment [3] deals with T3, SIX6 (Homo sapiens, UniProt O95475 114-200, H141N).
T3 sequence: T1 sequence with H28N, I54L

The target of experiment [4] is T4, SIX6 (Homo sapiens, UniProt O95475 114-200, T165P).
T4 sequence: T1 sequence with T52P, I54L

Experiment [5] addresses T5, SIX6 (Homo sapiens, UniProt O95475 114-200, L167M).
T5 sequence: T1 sequence with I54M

In experiment [6] the target is T6, SIX6 (Homo sapiens, UniProt O95475 114-200, L143M).
T6 sequence: T1 sequence with L30M, I54L

The target of experiment [7] is T7, SIX6 (Homo sapiens, UniProt O95475 114-200, L143I).
T7 sequence: T1 sequence with L30I, I54L

The target in experiment [8] is T8, SIX6 (Homo sapiens, UniProt O95475 114-200, T165G).
T8 sequence: T1 sequence with T52G, I54L

Experiment [9] has as its target T9, SIX6 (Homo sapiens, UniProt O95475 114-200, T139Q).
T9 sequence: T1 sequence with T26Q, I54L

Experiment [10] concerns the target T10, SIX6 (Homo sapiens, UniProt O95475 114-200, T165A).
T10 sequence: T1 sequence with T52A, I54L

The target in experiment [11] is T11, SIX6 (Homo sapiens, UniProt O95475 114-200, L167V).
T11 sequence: T1 sequence with I54V

The target in experiment [12] is T12, SIX6 (Homo sapiens, UniProt O95475 114-200).
T12 sequence: T1 sequence with I54L

Experiment [13] deals with T13, SIX6 (Homo sapiens, UniProt O95475 114-200, T165I).
T13 sequence: T1 sequence with T52I, I54L

GATACACC: the binding signal in [1] was 11.1 upbm affinity estimate (log intensity, higher = more binding, comparable within an allelic series); in experiment [2], 10.4 upbm affinity estimate (log intensity, higher = more binding, comparable within an allelic series); in experiment [3], 11.1 upbm affinity estimate (log intensity, higher = more binding, comparable within an allelic series); in [4] it was 9.65 upbm affinity estimate (log intensity, higher = more binding, comparable within an allelic series); in [5], 10.7 upbm affinity estimate (log intensity, higher = more binding, comparable within an allelic series); in [6] it was 10.9 upbm affinity estimate (log intensity, higher = more binding, comparable within an allelic series). For the same sequence, the binding signal in experiment [7] is 10.4 upbm affinity estimate (log intensity, higher = more binding, comparable within an allelic series); in experiment [8], 11.2 upbm affinity estimate (log intensity, higher = more binding, comparable within an allelic series); in [9] it was 11.2 upbm affinity estimate (log intensity, higher = more binding, comparable within an allelic series); in experiment [10] it was 11.1 upbm affinity estimate (log intensity, higher = more binding, comparable within an allelic series); in [11] it was 10.9 upbm affinity estimate (log intensity, higher = more binding, comparable within an allelic series); in [12], 11.1 upbm affinity estimate (log intensity, higher = more binding, comparable within an allelic series). In experiment [13], the binding signal was 10.9 upbm affinity estimate (log intensity, higher = more binding, comparable within an allelic series).

With AGATATCA, the binding signal in experiment [1] was 11.4 upbm affinity estimate (log intensity, higher = more binding, comparable within an allelic series); in [2], 10.5 upbm affinity estimate (log intensity, higher = more binding, comparable within an allelic series); in [3], 11.4 upbm affinity estimate (log intensity, higher = more binding, comparable within an allelic series); in experiment [4], 10.1 upbm affinity estimate (log intensity, higher = more binding, comparable within an allelic series); in [5], 10.8 upbm affinity estimate (log intensity, higher = more binding, comparable within an allelic series); in experiment [6], 11 upbm affinity estimate (log intensity, higher = more binding, comparable within an allelic series). Further, the binding signal in experiment [7] was 10.4 upbm affinity estimate (log intensity, higher = more binding, comparable within an allelic series); in experiment [8], 11.2 upbm affinity estimate (log intensity, higher = more binding, comparable within an allelic series); in experiment [9], 11.1 upbm affinity estimate (log intensity, higher = more binding, comparable within an allelic series); in experiment [10], 11.2 upbm affinity estimate (log intensity, higher = more binding, comparable within an allelic series); in experiment [11], 11.2 upbm affinity estimate (log intensity, higher = more binding, comparable within an allelic series); in experiment [12], 11 upbm affinity estimate (log intensity, higher = more binding, comparable within an allelic series). In addition, in experiment [13], the binding signal is 11.1 upbm affinity estimate (log intensity, higher = more binding, comparable within an allelic series).

ATGGTATC: the binding signal is 11 upbm affinity estimate (log intensity, higher = more binding, comparable within an allelic series) in [1]; 10.3 upbm affinity estimate (log intensity, higher = more binding, comparable within an allelic series) in experiment [2]; 11 upbm affinity estimate (log intensity, higher = more binding, comparable within an allelic series) in [3]; 9.62 upbm affinity estimate (log intensity, higher = more binding, comparable within an allelic series) in experiment [4]; 10.6 upbm affinity estimate (log intensity, higher = more binding, comparable within an allelic series) in [5]; 10.7 upbm affinity estimate (log intensity, higher = more binding, comparable within an allelic series) in experiment [6]. The binding signal in [7] is 10.4 upbm affinity estimate (log intensity, higher = more binding, comparable within an allelic series); in [8], 11.1 upbm affinity estimate (log intensity, higher = more binding, comparable within an allelic series); in experiment [9], 11.2 upbm affinity estimate (log intensity, higher = more binding, comparable within an allelic series); in experiment [10], 10.9 upbm affinity estimate (log intensity, higher = more binding, comparable within an allelic series); in experiment [11], 10.8 upbm affinity estimate (log intensity, higher = more binding, comparable within an allelic series); in experiment [12], 10.9 upbm affinity estimate (log intensity, higher = more binding, comparable within an allelic series). In addition, the binding signal in [13] is 10.8 upbm affinity estimate (log intensity, higher = more binding, comparable within an allelic series).

Take ACTGCCGG: the binding signal was 9.01 upbm affinity estimate (log intensity, higher = more binding, comparable within an allelic series) in experiment [1]; 9.11 upbm affinity estimate (log intensity, higher = more binding, comparable within an allelic series) in experiment [2]; 9.15 upbm affinity estimate (log intensity, higher = more binding, comparable within an allelic series) in [3]; 9.02 upbm affinity estimate (log intensity, higher = more binding, comparable within an allelic series) in experiment [4]; 9.04 upbm affinity estimate (log intensity, higher = more binding, comparable within an allelic series) in experiment [5]; 9.15 upbm affinity estimate (log intensity, higher = more binding, comparable within an allelic series) in experiment [6]. In addition, the binding signal in experiment [7] is 9.19 upbm affinity estimate (log intensity, higher = more binding, comparable within an allelic series); in experiment [8], 9.17 upbm affinity estimate (log intensity, higher = more binding, comparable within an allelic series); in experiment [9], 9.29 upbm affinity estimate (log intensity, higher = more binding, comparable within an allelic series); in experiment [10], 9.08 upbm affinity estimate (log intensity, higher = more binding, comparable within an allelic series); in [11], 9.11 upbm affinity estimate (log intensity, higher = more binding, comparable within an allelic series); in [12], 9.23 upbm affinity estimate (log intensity, higher = more binding, comparable within an allelic series). Besides, the binding signal in [13] is 9.16 upbm affinity estimate (log intensity, higher = more binding, comparable within an allelic series).

As to GACGGCCC, the binding signal is 8.94 upbm affinity estimate (log intensity, higher = more binding, comparable within an allelic series) in [1]; 8.75 upbm affinity estimate (log intensity, higher = more binding, comparable within an allelic series) in experiment [2]; 8.98 upbm affinity estimate (log intensity, higher = more binding, comparable within an allelic series) in [3]; 8.86 upbm affinity estimate (log intensity, higher = more binding, comparable within an allelic series) in experiment [4]; 8.9 upbm affinity estimate (log intensity, higher = more binding, comparable within an allelic series) in experiment [5]; 8.78 upbm affinity estimate (log intensity, higher = more binding, comparable within an allelic series) in [6]. The binding signal is 8.82 upbm affinity estimate (log intensity, higher = more binding, comparable within an allelic series) in experiment [7]; 9 upbm affinity estimate (log intensity, higher = more binding, comparable within an allelic series) in experiment [8]; 8.92 upbm affinity estimate (log intensity, higher = more binding, comparable within an allelic series) in [9]; 8.88 upbm affinity estimate (log intensity, higher = more binding, comparable within an allelic series) in experiment [10]; 8.84 upbm affinity estimate (log intensity, higher = more binding, comparable within an allelic series) in experiment [11]; 8.88 upbm affinity estimate (log intensity, higher = more binding, comparable within an allelic series) in [12]. For the same sequence, in [13], the binding signal was 8.88 upbm affinity estimate (log intensity, higher = more binding, comparable within an allelic series).

Source of the values: PMC11006913.
